The record followed here is PubChem BioAssay AID686970 (National Center for Advancing Translational Sciences (NCATS), 2013).

SMILES strings stand for the structures. About 6,000 (1.7%) of roughly 360,000 compounds were called active. About 8% were inconclusive and are not listed. Calls come from the whole dose curve; as a rule, active = well fitted cell-killing curve with a large enough effect; inconclusive = small, poorly fitted or top-dose-only effect, or effect the other way; inactive = flat fitted curve, though single readings scatter. The full list was thinned out, with actives kept by preference.
Potency is the fitted concentration of half-maximal effect.

The test in a line: qHTS for induction of synthetic lethality in tumor cells producing 2HG: qHTS for the HT-1080-NT fibrosarcoma cell line.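 For activity, negative = less viability: 0% = DMSO-treated cells and -100% = media-only wells without cells.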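 Note: NT is the 2HG producing partner of a matched IDH1 knockdown line; nearly all actives have a fitted effect of over 55% in size.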 The note with it: HT-1080-NT fibrosarcoma viability, CellTiter-Glo ATP luminescence, 48 h; series mostly up to 46.1 µM; activity, negative = less viability: at the top concentration. In outline:
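Toxicity toward the 2HG-producing NT line was scored as %Activity, normalised to DMSO and no-cell wells, from CellTiter-Glo luminescence after 48 hours' treatment.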
(In general: Quantitative high-throughput screening tests each substance at several concentrations.)
As to `NC(=O)CSc1nnc(NC(=O)c2ccc(Br)o2)s1`, the “activity, negative = less viability” value is 8.26% (inactive). On to `C#CCOCCOCCOCCNc1nc(N2CCN(C(=O)[C@H](C(C)C)n3cc(CCO)nn3)CC2)nc(N2CCN(C(=O)[C@H]([C@@H](C)CC)n3cc(CCCN=C(N)N)nn3)CC2)n1`, for which the “activity, negative = less viability” value is 13.2% (inactive). `CN(C)C(CNC(=O)c1cc2ccccc2o1)c1ccccc1` (centres undefined): the “activity, negative = less viability” value was -8.25% (inactive). Take `CC(C)C1Cc2[nH][nH]c(=O)c2C(c2ccc(Cl)cc2)O1` (centres undefined): the “activity, negative = less viability” value was 13.4% (inactive).

Turning to `COc1ccc(CNC(=O)C2CCCC2)cc1`, the “activity, negative = less viability” value is 14.5% (inactive). Take `Cc1onc(-c2c(Cl)cccc2Cl)c1C(=O)NNC(=O)c1c(-c2c(Cl)cccc2Cl)noc1C`: the “activity, negative = less viability” value is -6.56% (inactive). On to `CCCNC(=O)C1(C)CCCN(Cc2c(C)nn(-c3ccccc3)c2C)C1` (centres undefined), for which the “activity, negative = less viability” value was 12.6% (inactive). For `COc1ccc(CC(N)c2csc(NC(=O)NC(c3ccccc3)c3ccccc3)n2)cc1` (centres undefined), the Potency was 23.1 µM (active).

Turning to `Clc1ccc2nc(-c3ccccc3)nc(C(Cl)Cl)c2c1`, the Potency is 4.61 µM (active).

In the case of `CCCCNC(=O)c1nc(C2CCN(S(=O)(=O)c3ccc(F)c(F)c3)CC2)oc1-c1cccc(C(F)(F)F)c1`, the “activity, negative = less viability” value was 20.6% (inactive). `CCc1nc2ccc(C(=O)N(C)CCN(C)C)cn2c1N(CC)CCOC`: the “activity, negative = less viability” value is 15.1% (inactive). On to `O=S1(=O)C[C@@H](N2CCN(CCO)CC2)[C@H](COCc2ccccc2)N1`, for which the “activity, negative = less viability” value is 14.5% (inactive).

Turning to `CC(=O)Nc1ccc(S(=O)(=O)N(C)c2nc3ccccc3nc2Cl)cc1`, the “activity, negative = less viability” value is -0.551% (inactive). For `CC(=O)Nc1cc(-c2ccc(N3CCN(C)CC3)cc2)cn2c(-c3cccc(C(=O)N(C)C)c3)cnc12`, the “activity, negative = less viability” value was 22.9% (inactive).

Turning to `CCOC(=O)N(C)c1c(CC)nc2c(OCc3ccccc3C(=O)OC)cccn12`, the “activity, negative = less viability” value is -10.3% (inactive). With `Cc1nc2ccccc2nc1CC(O)(c1ccccc1)c1ccccc1`, the “activity, negative = less viability” value was 9.35% (inactive). Same read-out and setting: the figure for `CCOC(=O)C1=CCC(c2ccc(F)cc2)N(S(=O)(=O)c2ccc(C)cc2)C1` (centres undefined) is -28.5% (inactive). On to `COc1cccc(-c2cc3nc(NCCOc4ccccc4Cl)n(C)c(=O)c3s2)c1`, for which the “activity, negative = less viability” value was 3.07% (inactive).

Take `O=C(NCc1ccccc1)C1c2ccccc2OCC(=O)N1CCCN1CCOCC1` (centres undefined): the “activity, negative = less viability” value is 18.4% (inactive). As for `Cc1ccc(Nc2nc(-c3ccc(O)cc3O)cs2)nc1`, the Potency was 1.64 µM (active). As for `Cc1cccc(C(=O)C(O)(c2ccccc2)C2CCCCC2=O)c1` (centres undefined), the “activity, negative = less viability” value was -18.7% (inactive).

As to `CCOC(=O)[C@H]1Nc2ccc(Cl)cc2[C@@H]2[C@H]1C1CC(c3ccccc31)N2C(=O)OCc1ccccc1` (some centres undefined), the “activity, negative = less viability” value was -2.55% (inactive). On the same count and under the same terms, for `CCCS(=O)(=O)NC(=O)C1(C)CCCN(C(=O)c2cc(C)on2)C1` (centres undefined) the value was 23.2% (inactive). For `Cc1cccc(NC(=O)c2nc(S(=O)(=O)Cc3ccccc3)ncc2Cl)c1`, the Potency is 6.51 µM (active). As for `COc1cccc(C(O)c2nc3ccccc3n2C)c1` (centres undefined), the “activity, negative = less viability” value was -2.98% (inactive). The same measure, in the same setting: the figure for `COc1cccc(-c2cc3nc(NCc4ccccc4OC)n(C)c(=O)c3s2)c1` is 2.39% (inactive).

Take `O=C(Nc1nnc([C@H]2C[C@H](O)[C@@H](CO)O2)s1)c1cccc(Cl)c1`: the “activity, negative = less viability” value was 1.95% (inactive). For `COC(=O)c1ccc2nc(-c3ccc(Cl)cc3)c(Cc3cccc(F)c3)n2c1`, the “activity, negative = less viability” value was 1.35% (inactive).

With `N#Cc1cccc(NC(=O)COC(=O)c2ccccc2C(=O)c2ccc(Cl)c([N+](=O)[O-])c2)c1`, the Potency is 7.31 µM (active). Same read-out and setting: for `CC(C)(C)CC(=O)Nc1nc(C(N)Cc2ccc(C(F)(F)F)cc2)cs1` (centres undefined) the value was 16.4 µM (active). Regarding `COc1ccc(S(=O)(=O)N2CCC(C(=O)NCCC(=O)NCCc3cccc(F)c3)CC2)cc1`, the “activity, negative = less viability” value is 0.278% (inactive). Turning to `O=c1oc2ccccc2cc1-c1csc(Nc2ccc(O)cc2)n1`, the Potency was 14.6 µM (active). Regarding `CC(C)(C)c1ccc(S(=O)(=O)NC(=O)C2(C)CCN2C(=O)CC2CC2)cc1` (centres undefined), the “activity, negative = less viability” value was 16.8% (inactive). Consider `O=C(CSc1ccc(Cl)cc1)NC1CC1`, for which the “activity, negative = less viability” value is -0.483% (inactive). Consider `CCOC(=O)C1=CC[C@@H](c2ccccc2)N(S(=O)(=O)c2ccc(C)cc2)[C@H]1c1ccc(CC)cc1`, for which the “activity, negative = less viability” value is -3.93% (inactive). For the compound `C=CCC[C@@H](CCCCC)OC(=O)/C=C/[C@@H](O)[C@H](O)C[C@H](O)CC=C`, the “activity, negative = less viability” value was -18.2% (inactive).

As to `c1ccc(C(c2ccccc2)N2CCN(Cc3nnnn3C3CCCCC3)CC2)cc1`, the “activity, negative = less viability” value was -0.131% (inactive). Consider `Cc1ccccc1S(=O)(=O)NC(=O)C1(C)CCN1C(=O)Cc1ccc(Cl)cc1Cl` (centres undefined), for which the “activity, negative = less viability” value was 0.417% (inactive). Regarding `Cc1cc(=O)oc2cc(OCC3CC(c4ccccc4Cl)=NO3)ccc12` (centres undefined), the Potency was 0.708 µM (active).

For the compound `Cc1ccc(Cn2c(C)c3cnn(CC(=O)NCCN4CCOCC4)c(=O)c3c2C)cc1`, the “activity, negative = less viability” value was 9.01% (inactive).

Take `COc1ccc2oc(=O)cc(-c3cc4ccccc4o3)c2c1`: the “activity, negative = less viability” value is -5.9% (inactive). On the same count and under the same terms, for `CCN(CC)C(=O)C1=C(C)N(Cc2ccc(F)cc2)C(=O)C(CC(=O)NCc2cccc3ccccc23)C1` (centres undefined) the value was -8.28% (inactive); for `CC[C@@H]1CC2=C(C(=O)OC(C)(C)O2)[C@@H](CC)O1`, 20.4% (inactive). Same read-out and setting: for `CCOC(=O)N1CCN(C(=O)C[C@@H]2C[C@@]3(C(=O)OC)CCCCC=C3N(CCC3=CCCCC3)C2=O)CC1` the value was -17.7% (inactive); for `O=C(NCc1cccc(C(F)(F)F)c1)c1ccc2sc(COCCO)nc2c1`, 0.384% (inactive). Turning to `C[C@@H]1CN([C@H](C)CO)S(=O)(=O)c2ccc(C#CC3CCCCC3)cc2O[C@H]1CN(C)C(=O)Cc1ccncc1`, the “activity, negative = less viability” value is -16.2% (inactive).

As for `CC(=O)NC(c1ccccc1)c1nc(-c2ccccc2C)cs1` (centres undefined), the “activity, negative = less viability” value is 13.7% (inactive). Regarding `CS(=O)(=O)c1cccc(-c2ccc3nncn3c2)c1`, the “activity, negative = less viability” value is 19% (inactive). For the compound `O=C1CC(c2ccccc2)=NN1c1ccc([N+](=O)[O-])cc1`, the Potency was 14.6 µM (active).
